Assay outcomes deposited in PubChem by National Center for Advancing Translational Sciences (NCATS).
This is a sample that favours compounds with a hit; in the whole collection about 9% have one here.
HP1b binding inh = HTS for Inhibitors of HP1-beta Chromodomain Interactions with Methylated Histone Tails. AlphaScreen HP1-beta / biotin-H3K9me3 peptide binding. Potency, µM (top dose mostly 114 µM), most hits filed as inhibitors. 390,000 compounds, 0.56% hits; note: nearly all actives have a fitted effect of over 70% in size
Target sequence (P83916 whole entry, looked up): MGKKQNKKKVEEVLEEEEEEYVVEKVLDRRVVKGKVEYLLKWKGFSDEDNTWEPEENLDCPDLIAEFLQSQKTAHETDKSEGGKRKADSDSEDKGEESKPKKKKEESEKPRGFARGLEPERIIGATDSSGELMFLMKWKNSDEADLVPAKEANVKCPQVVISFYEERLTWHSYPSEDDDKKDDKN
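AlphaScreen: HP1-beta (50 nM) preformed 30 min with biotin-H3(1-18)K9me3 peptide (50 nM) in PBS pH 7.4, 0.01% Tween-20. Compound added for 30 min at RT, then streptavidin donor/nickel chelate acceptor beads (10 ug/mL) for 30 min.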
G9a block = qHTS Assay for Inhibitors of Histone Lysine Methyltransferase G9a; Histone-lysine N-methyltransferase EHMT2 (Homo sapiens), Q96KQ7; G9a H3K9 monomethylation, AlphaScreen, 2 h; Potency, µM (series often up to 102 µM), usual class: inhibitors; 350,000 compounds, 8.8% hits; note: nearly all actives have a fitted effect of over 75% in size
Target sequence (Q96KQ7 913-1193 limits assumed): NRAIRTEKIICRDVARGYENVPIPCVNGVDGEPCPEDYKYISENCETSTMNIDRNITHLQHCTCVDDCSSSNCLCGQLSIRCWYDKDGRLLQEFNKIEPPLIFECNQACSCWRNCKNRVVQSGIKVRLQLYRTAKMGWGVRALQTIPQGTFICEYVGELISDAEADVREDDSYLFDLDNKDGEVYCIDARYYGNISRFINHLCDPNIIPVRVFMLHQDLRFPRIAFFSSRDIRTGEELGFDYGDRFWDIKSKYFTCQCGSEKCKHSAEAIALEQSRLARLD
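AlphaScreen detection with an anti-monomethyl H3K9 antibody quantified product after a 2 h room-temperature reaction containing 500 nM biotinylated H3K9 peptide, 20 µM SAM and 20 nM enzyme, which had been preincubated 15 min with compound.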
JMJD2A Tudor inh = qHTS Assay for Inhibitors of JMJD2A-Tudor Domain; Lysine-specific demethylase 4A (Homo sapiens), O75164; AlphaScreen JMJD2A-Tudor / H3K4me3 peptide binding; Potency, µM (highest dose often 114 µM), actives largely listed as inhibitors; 390,000 compounds, 4.4% hits; AID 504339, 2011; note: nearly all actives have a fitted effect of over 50% in size
PLK1 PBD inh = qHTS for Inhibitors of PLK1-PDB (polo-like kinase 1 - polo-box domain): Primary Screen; 360,000 compounds, 2.8% hits; Serine/threonine-protein kinase PLK1 (Homo sapiens), P53350; Potency, µM, actives largely listed as inhibitors; Plk1 PBD binding of FITC phosphopeptide, fluorescence polarization; note: series mostly up to about 57 µM; nearly all actives have a fitted effect of over 65% in size
12-LOX inh = Primary qHTS assay for inhibitors of human arachidonate 12S-lipoxygenase (ALOX12): Round 2; Polyunsaturated fatty acid lipoxygenase ALOX12 (Homo sapiens), P18054; purified 12hLO, xylenol orange hydroperoxide absorbance; Potency, µM (doses to about 108 µM), hits mostly inhibitors; 580,000 compounds, 1.1% hits; AID 1671190, 2021
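Purified human 12hLO at 150 nM in 25 mM Hepes, 0.01% Triton X-100, pH 7.0, preincubated 15 min at room temperature with compound. Reaction started with 40 uM arachidonic acid, 30 min at room temperature. Hydroperoxide measured by Fe-xylenol orange, 573/405 nm absorbance ratio.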
BAZ2B inh = qHTS Assay for Inhibitors of BAZ2B | Potency, µM (series often up to 114 µM), most hits filed as inhibitors | 360,000 compounds, 4.4% hits | Bromodomain adjacent to zinc finger domain protein 2B (Homo sapiens), Q9UIF8 | AlphaScreen BAZ2B-H3K14Ac peptide displacement; note: nearly all actives have a fitted effect of over 60% in size
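Compounds, titrated to a top concentration of 110 uM, were incubated 30 min at room temperature with preformed BAZ2B/acetyl-K14 H3 peptide complex (50 nM each). Proximity signal was measured by AlphaScreen after 20 min with beads.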
Hits are given with their value; – = inactive; ? = inconclusive; · = no result shown; ! = not active in a repeat; [ ] = remark or other dose. Calls come from the whole dose curve; as a rule, active = well fitted curve in the direction sought with a large enough effect; inconclusive = small, poorly fitted or top-dose-only effect, or another doubt; inactive = no such curve, though single readings can be large; an effect the other way counts as inactive or inconclusive.

SMILES | HP1b binding inh | G9a block | JMJD2A Tudor inh | PLK1 PBD inh | 12-LOX inh | BAZ2B inh
Cc1ccc(-n2nnnc2SCC(=O)NCCc2ccccc2)cc1C | – | – | – | · | – | –
COc1cccc(/C=N/NC(=O)C[n+]2ccccc2)c1O | – | – | 45µM | – | – | 18µM
CCCc1nc(SCC(=O)NNC(=O)c2ccc(OC)cc2)c2ccccc2n1 | – | – | – | – | – | –
COc1ccc(C/C(C)=N/NC(=O)c2ccc(Cl)cc2)cc1 | – | – | – | – | – | ·
CN(C)c1nc(N)c(C#N)c(C#N)c1C#N | – | · | – | 27µM | – | ·
Cc1cccc2cc(C(c3nnnn3C(C)(C)C)N(Cc3ccco3)CC3CCCO3)c(=O)[nH]c12 (configuration not stated) | 16µM | 50µM | 25µM | – | – | 50µM
CCN1/C(=C/c2cccc[n+]2C)Sc2ccc(OC)cc21 | – | 50µM | 18µM | – | – | –
Cc1ccc(Nc2c(-c3ccc(C)o3)nc3cccc(C)n23)cc1 | ? | 18µM | 45µM | · | 45µM | 25µM
CNc1ccc(Br)cc(C(=O)/C=C/c2cccc(OC)c2)c1=O | ? | 7.9µM | 45µM | – | ? | 45µM
Cc1c(OCC(=O)NCC2CCC(C(=O)O)CC2)ccc2c3c(c(=O)oc12)CCC3 (configuration not stated) | – | – | – | – | – | –
COc1ccccc1NS(=O)(=O)c1cc(NC(=O)c2cccnc2)ccc1N1CCCCC1 | – | · | ? | – | – | ·
Oc1ccccc1C1Nc2cccc3cccc(c23)N1 | ? | – | –[11.4 µM] | ? | – | 35µM
COc1ccc(NC(=O)Cn2c(=O)c3ccccc3n3nncc23)c(OC)c1 | – | – | – | · | – | –
O=C(O)c1cccc2cccc(-c3c4ccc(=O)c(O)c-4oc4c(O)c(O)ccc34)c12 | ? | · | 0.79µM | 4.7µM | 6.3µM | ·
NC(=O)c1nsc(C(=O)N(Cc2ccco2)C(C(=O)NCc2ccc(F)cc2)c2ccc(O)cc2)c1N (configuration not stated) | – | – | – | – | – | –
Cc1ccc(C2C=C(c3ccccc3)Nc3ncnn32)cc1 (configuration not stated) | – | · | ? | 29.9µM | – | ·
COc1ccc(CCNC(C(=O)Nc2cc(C)cc(C)c2)c2ccccc2)cc1 (configuration not stated) | – | – | – | – | – | –
CC(Cc1n[nH]c(=S)o1)c1ccccc1 (configuration not stated) | – | 8.9µM | ? | 24µM | ? | ?
Clc1ccc(N2CCN(Cc3cc4ccccn4n3)CC2)cc1 | · | – | · | · | · | ·
COC(=O)C[C@H]1CC[C@@H]2[C@H](COC[C@H](O)CN2S(=O)(=O)c2ccccc2OC)O1 | · | · | · | – | – | ·
Cc1cc(-c2csc(N)n2)c(C)n1Cc1ccco1 | – | 17.8µM | ? | ? | – | ?
Cn1c(=O)[nH]c(=O)c2c1nc(NN)n2CCOc1ccccc1 | – | 11.2µM | ? | – | – | –
Cc1ccc(C2c3[nH]c4ccccc4c3CCN2C(=O)c2ccccc2Br)cc1 (configuration not stated) | – | – | ? | · | – | ?
COc1ccc2c(CSc3nc4nc(C)cc(C)n4n3)cc(=O)oc2c1 | – | – | – | – | ? | –
Cc1ccc2[nH]c(C)c(CCNC(=O)C3CCCCC3C(=O)OCC(F)(F)F)c2c1 (configuration not stated) | – | – | 71µM | ? | – | ?
O=C(CN1CCN(C(=O)CCC(=O)N2CCC(c3ccccc3)=N2)CC1)Nc1cccc(F)c1 | · | · | · | – | – | ·
NS(=O)(=O)c1ccc(CCNC(=O)C2Cc3ccccc3CN2C(=O)c2ccco2)cc1 (configuration not stated) | – | – | – | – | – | –
Cc1sc2ncnc(Sc3ccccc3C(=O)Nc3ccc(Br)cc3)c2c1C | ? | 8.9µM | ? | – | 10µM | –
CCCOC(=O)c1c(N)sc2c1CCC2 | ? | 50µM | ? | – | – | ?
CC12CCC(=O)N1C(C(=O)N1CCN(c3ccc(C(F)(F)F)cc3[N+](=O)[O-])CC1)CS2 (configuration not stated) | – | · | – | – | – | –
